From PubChem
Rows were chosen to be rich in hits. Some 7.6% of all compounds tested hit in one or more screens of this group.
MCF10A rereplic = inducers of DNA re-replication in MCF 10A breast cells; 350,000 compounds, 2.9% hits; MCF 10A DNA re-replication, Hoechst nuclear intensity, 48 h; AID 624296; Potency, µM (doses to about 46.1 µM), for the others: at the highest dose activity, positive = re-replication, hits mostly activators; also: potency is read from the fitted curve at half-maximal effect; % of control where 0% means no effect; nearly all actives have a fitted effect of over 50% in size
KB-V1 cytotox = KB-V1 MDR subline cytotoxicity; 400,000 compounds, 3.4% hits; KB-V1 MDR cells viability, CellTiter-Glo, 72 h; Potency, µM (top dose mostly 46.1 µM), usual class: cytotoxic; also: potency is read from the fitted curve at half-maximal effect; % is scaled to controls: 0 for no effect and ±100 for the full control effect; nearly all actives have a fitted effect of over 60% in size
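qHTS viability screen in drug-selected KB-V1 MDR cells: 72 h compound treatment at 37 degrees C, ATP luminescence end point.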
KCNH2 3.1 inh = inhibitors of human KCNH2 3.1 potassium channel isoform | AID 720553 | 340,000 compounds, 0.95% hits | U2OS KCNH2 3.1, thallium flux FluxOr; stronger effect = lower value | activity change, % (tested at about 1.8 µM);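 active = maximum activity change below -70%; inconclusive = maximum activity change from -70% to -50%; inactive = maximum activity change above -50%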;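 also: thallium influx rate constant from kinetic fluorescence after stimulation buffer; % is scaled to controls: 0 for no effect and ±100 for the full control effect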
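Thallium flux via FluxOr fluorescence (Red40 quencher, 45 min loading) in U2OS cells virally expressing the KCNH2 3.1 isoform (1.77 x 10^8 /mL virus, overnight at 37 C). Rate constants from 2-min kinetic reads post-stimulation, normalised to positive and negative controls.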
KB-3-1 tox = KB-3-1 parental cell cytotoxicity; AID 1347075; 400,000 compounds, 1.4% hits; Potency, µM (highest dose often 46.1 µM), most hits filed as cytotoxic; KB-3-1 viability, CellTiter-Glo ATP luminescence, 72 h; also: potency is read from the fitted curve at half-maximal effect; % is scaled to controls: 0 for no effect and ±100 for the full control effect; nearly all actives have a fitted effect of over 60% in size
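Parental KB-3-1 adenocarcinoma cells in phenol-red-free DMEM with 10% FBS were pin-treated with compounds at several concentrations, incubated 72 h at 37 °C, and viability read by CellTiter-Glo luminescence; concentration-effect curves were fitted after normalization.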
KCNH2 WT inh = KCNH2 (human, wildtype) channel inhibition; Q12809; 340,000 compounds, 0.37% hits; activity change, % at 1.84 µM; U2OS, BacMam KCNH2, thallium flux FluxOr; stronger effect = lower value; AID 720551;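 active = maximum activity change below -70%; inconclusive = maximum activity change between -70% and -50%; inactive = maximum activity change above -50%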; also: % is scaled to controls: 0 for no effect and ±100 for the full control effect
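U2OS cells were transduced with wild-type KCNH2 virus (2.03 x 10^8 / mL) for 4 h at room temperature, then cultured overnight at 37 C. Thallium flux was read with FluxOr dye. Rate constants were normalized to DMSO controls.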
SW480 rerep = induces DNA re-replication in SW480 colon adenocarcinoma cells; SW480 DNA re-replication, Hoechst DNA content imaging, 48 h; Potency, µM (highest dose often 46.1 µM), inactives show top-dose re-replication activation, hits mostly activators; AID 624297; 340,000 compounds, 1.8% hits; also: potency is read from the fitted curve at half-maximal effect; % of control where 0% means no effect; nearly all actives have a fitted effect of over 55% in size
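Cells (250 per well) received 23 nL compound or DMSO by pin tool and were kept 48 hr at 37 C, 5% CO2. Nuclei were then stained with Hoechst for 40 min and scanned for DNA content.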
Numbers without * were called inactive. Unless noted, calls follow the shape of the dose curve; as a rule, active = well fitted curve in the direction sought with a large enough effect; inconclusive = small, poorly fitted or top-dose-only effect, or another doubt; inactive = no such curve, though single readings can be large; an effect the other way counts as inactive or inconclusive.

What do the screens show for `Cc1ccc(NC(=O)CN2CCN(C(=O)C3CC3)CC2)c(F)c1`?
KB-V1 cytotox: inactive; KCNH2 3.1 inh: -16; KB-3-1 tox: inactive; KCNH2 WT inh: -11

What do the screens show for `O=c1cc(N2CCCCC2)c(-c2ccccc2)nn1Cc1cccc(Cl)c1`?
MCF10A rereplic: 21µM*; KB-V1 cytotox: inactive; KCNH2 3.1 inh: inconclusive; KB-3-1 tox: inactive; KCNH2 WT inh: -19; SW480 rerep: 6%

What do the screens show for `COc1cc(C(=O)OC2CC3CCC2(C)C3(C)C)ccc1OC(C)=O` (configuration not stated)?
MCF10A rereplic: 15µM*; KB-V1 cytotox: inconclusive; KCNH2 3.1 inh: -1; KB-3-1 tox: inactive; KCNH2 WT inh: -5; SW480 rerep: inconclusive

Results for Cc1ccccc1Nc1nc(-c2ccccc2)c(C(=O)Nc2cccnc2)s1 ?
MCF10A rereplic: 23µM*; KB-V1 cytotox: inactive; KCNH2 3.1 inh: -15; KB-3-1 tox: inactive; KCNH2 WT inh: 2; SW480 rerep: inconclusive

What do the screens show for `Cc1cc(SCC(=O)c2cccs2)n2nc(C)c(-c3ccccc3)c2n1`?
MCF10A rereplic: inconclusive; KB-V1 cytotox: 21µM*; KCNH2 3.1 inh: 6; KB-3-1 tox: inactive; KCNH2 WT inh: 0; SW480 rerep: inconclusive

What do the screens show for `Cc1ccc(C(=O)c2cnc3ccccc3c2-c2ccccc2)cc1`?
MCF10A rereplic: inconclusive; KB-V1 cytotox: 16µM*; KCNH2 3.1 inh: -7; KB-3-1 tox: inactive; KCNH2 WT inh: -19; SW480 rerep: 18%

What do the screens show for `O=C(CCC(=O)N1Cc2ccccc2Oc2ncccc21)NCc1cccc(Cl)c1`?
KB-V1 cytotox: inactive; KB-3-1 tox: inactive

Results for CCOc1ccc(N(Cc2nnc3n2CCCCC3)C(=O)Nc2cccc(C)c2)cc1 ?
MCF10A rereplic: -8%; KB-V1 cytotox: inactive; KCNH2 3.1 inh: 8; KB-3-1 tox: inactive; KCNH2 WT inh: 3; SW480 rerep: -7%

Results for Clc1ccc(CN2C3=NCCCN3c3ccccc32)cc1 ?
MCF10A rereplic: 5%; KB-V1 cytotox: inactive; KCNH2 3.1 inh: inconclusive; KB-3-1 tox: inconclusive; KCNH2 WT inh: 41; SW480 rerep: -2%

What do the screens show for `CC1(C)Cc2nc3oc4c(=O)n(CC(=O)Nc5cccc(Cl)c5)cnc4c3cc2CO1`?
MCF10A rereplic: 12%; KB-V1 cytotox: inactive; KCNH2 3.1 inh: -7; KB-3-1 tox: inactive; KCNH2 WT inh: -1; SW480 rerep: 18µM*

How did CCSc1nsc(NC(=O)Nc2ccc(F)cc2F)n1 do in these assays?
MCF10A rereplic: inconclusive; KB-V1 cytotox: 15µM*; KCNH2 3.1 inh: -7; KB-3-1 tox: inconclusive; KCNH2 WT inh: -9; SW480 rerep: 0%

What do the screens show for `O=C(Nc1nccs1)c1ncc(Cl)c(Cl)c1Cl`?
MCF10A rereplic: 18%; KB-V1 cytotox: inactive; KCNH2 3.1 inh: 13; KB-3-1 tox: inactive; KCNH2 WT inh: -6; SW480 rerep: inconclusive

Results for Cc1ccc(CNC(=O)C2CCCN(c3nc4c(C)cc(C)cc4s3)C2)cc1 (configuration not stated) ?
KB-V1 cytotox: inactive; KB-3-1 tox: inactive

What do the screens show for `CCC(C)NC(=O)CSc1nc2c(sc3ccccc32)c(=O)n1CCCN1CCOCC1` (configuration not stated)?
MCF10A rereplic: 0%; KB-V1 cytotox: inactive; KCNH2 3.1 inh: -10; KB-3-1 tox: inactive; KCNH2 WT inh: 0; SW480 rerep: -7%

What do the screens show for `O=S(=O)(Nc1ccc(-c2ccc(N3CCCC3)nn2)cc1)c1ccc(OC(F)(F)F)cc1`?
KB-V1 cytotox: inactive; KB-3-1 tox: inactive

How did COc1ccc(CNCC(O)COc2ccc(C(C)(C)c3ccccc3)cc2)cc1 (configuration not stated) do in these assays?
MCF10A rereplic: inconclusive; KB-V1 cytotox: inconclusive; KCNH2 3.1 inh: inconclusive; KB-3-1 tox: inconclusive; KCNH2 WT inh: 18; SW480 rerep: inconclusive
